Vaccinia Venus: inhibitors of vaccinia virus (Venus reporter); 330,000 compounds, 0.46% hits; Vaccinia virus Venus reporter expression, fluorescence; Potency, µM (highest dose often 36.5 µM), without a hit: at the highest dose activity change, negative = inhibition, actives largely listed as inhibitors; calls by dose curve; tested in A549 cells; also: potency is read from the fitted curve at half-maximal effect; nearly all actives have a fitted effect of over 30% in size
FMDV inh: blocks foot and mouth disease virus; AID 1159524; Potency, µM (doses to about 57.9 µM), for inactives: at the top dose activity change, negative = inhibition, hits mostly inhibitors; 410,000 compounds, 1.2% hits; FMDV antiviral cell-based qHTS; calls by dose curve; tested in HEK293T cells; also: read-out not given here; potency is read from the fitted curve at half-maximal effect; nearly all actives have a fitted effect of over 45% in size
HCV inhibitor: HCV inhibition | Potency, µM (top dose mostly 41.8 µM), without a hit: top-dose activity change, negative = inhibition, hits mostly inhibitors | Huh7.5.1 HCVcc-Cre infection, luciferase reporter, 44 h | AID 651820 | 340,000 compounds, 3.4% hits; active = well fitted inhibition curve with a large enough effect; inconclusive = small, poorly fitted or top-dose-only effect, or another doubt; inactive = no such curve, though single readings can be large or run the other way; also: potency is read from the fitted curve at half-maximal effect
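Luciferase read-out (15 sec integration) after a 15 min room-temperature substrate step quantifies HCVcc-Cre infection. Cells, 1,000 per well, had compound added 4 h post-plating, then virus at ~0.5 moi, and were cultured 44 h.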
HCMV antiviral: blocks human cytomegalovirus replication. HFF cells, HCMV-luciferase reporter, 72 h; hits give low values. activity change, negative = inhibition, % at 57.5 µM. 410,000 compounds, 4.5% hits; in the data active = activity change below about -60%; inconclusive = no clear call, values can overlap the other calls; inactive = above about -39%
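Two-dose cell screen: HFF monolayers treated with compounds and infected with luciferase-expressing HCMV at 1 PFU/cell, 72 h at 37C, then lysed for luciferase measurement.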
Vaccinia mCherry: vaccinia inhibition (mCherry reporter); Vaccinia virus mCherry reporter infection, fluorescence; Potency, µM (titrated, usually from 36.5 µM), for the others: at the top dose activity change, negative = inhibition, hits mostly inhibitors; 310,000 compounds, 0.63% hits; AID 720579; calls by dose curve; tested in A549 cells; also: potency is read from the fitted curve at half-maximal effect; nearly all actives have a fitted effect of over 35% in size
Numbers without * were called inactive; i = inactive; ? = inconclusive; / = no result given; + = active, no number; [ ] = remark or other dose. Sampled rows, rich in hits. Any-hit rate of the full collection: about 7.3%. % is scaled to controls: 0 for no effect and ±100 for the full control effect.

SMILES	Vaccinia Venus	FMDV inh	HCV inhibitor	HCMV antiviral	Vaccinia mCherry
O=C(Nc1ccccc1)c1ccccc1NS(=O)(=O)c1ccc(Cl)s1	?	1.0%	?	-63.8*	?
c1ccc(CNc2nc(-c3ccccn3)nc3ccccc23)cc1	-22.1%	?	3.16µM*	-97.1*	?
CCC1(C2CCN(C(=O)c3coc4c3C(=O)CCC4)CC2)NC(=O)N(CCc2scnc2C)C1=O (stereo not drawn)	1.7%	11.4%	/	/	-3.7%
COc1ccc(N2CC(C(=O)Nc3nnc(SCC(=O)NCC4CCCO4)s3)CC2=O)cc1 (stereo not drawn)	-3.3%	-14.6%	0.3%	12.6	-7.8%
Cc1ccc(-n2c(SCC(N)=O)nc3c(c2=O)C2(CCCC2)Cc2ccccc2-3)cc1	-24.2%	22.4µM*	-29.3%	?	i
COc1cc(C(=O)NCC(=O)NCCN2C(=O)S/C(=C\c3ccccc3Cl)C2=O)cc(OC)c1OC	-22.3%	-7.8%	?	?	-12.1%
COc1ccc(F)c(CN2CCC3(CCC(CNC(=O)c4cc(C)nn4C)O3)CC2)c1 (stereo not drawn)	-10.3%	-23.5%	/	/	-16.4%
Cc1ccccc1NC(=S)N1CCCC(c2nc3ccccc3[nH]2)C1 (stereo not drawn)	4.6%	-1.0%	-24.0%	-7.4	1.2%
C/C(=N/NC(=O)CSc1nc2ccccc2n1C)c1ccncc1	-10.4%	-28.0%	11.3%	-100.6*	i
CCOC(=O)C1CCN(C(=O)Nc2ccc3nc(-c4ccco4)c(-c4ccco4)nc3c2)CC1	3.2%	?	?	/	/
COc1ccc(C)cc1NC(=O)CSc1ccc(-c2ccccn2)nn1	?	?	?	-93.2*	15.8µM*
C(C#CCCCCCCCCC[n+]1ccccc1)#CCCCCCCCCC[n+]1ccccc1	10µM*	17.8µM*	?	/	10µM*
CC(=O)c1cc(-c2ccccc2)n(CC(=O)Nc2ccc(C)cc2C)c1C	-11.3%	8.5%	/	+	-16.2%
CCc1ccc2occ(CC(=O)Nc3sc4c(c3C(=O)OC)CCC4)c2c1	-3.6%	-16.8%	/	-12.7	-5.5%
Cc1ccc(CN(C)C(=O)c2c(C)nn(-c3ccccc3)c2C)cc1	-8.0%	5.7%	-1.0%	-25.3	18.7%
CCN(CCNC(=O)c1ccc(CSc2nc3ccncc3[nH]2)cc1)c1ccccc1	-11.3%	-15.6%	?	-24.9	-12.3%
COc1ccc(N2C(=O)CSC(c3ccccc3)C2=O)cc1 (stereo not drawn)	-0.5%	-6.3%	17.1%	-105.0*	-8.7%
O=C(C=Cc1ccc2c(c1)OCO2)c1ccccc1	2.6%	29.0%	14.1%	18.6	-6.4%
Oc1ccc(Nc2nc(-c3ccc(O)cc3)cs2)cc1	/	46.1%	10µM*	12.5	/
Cc1ccc(C)n1C1C(=O)N(Cc2ccc(Cl)nc2)c2ccccc21 (stereo not drawn)	/	/	/	-2.6	/
COc1ccc(C(=O)OCC(=O)Nc2ccc(OC)c(S(=O)(=O)N3CCCCC3)c2)cc1[N+](=O)[O-]	-6.6%	-16.2%	?	0.9	-21.8%
COc1ccc(NC(=O)c2cc(CC(C)C)nc3ccccc23)cc1	/	15.4%	?	-77.2*	/
CCOC(=O)c1ccc(NC(=O)CC2C(=O)N(c3ccc(C)cc3)C(=O)N2C2CCCC2)cc1 (stereo not drawn)	-8.9%	-7.7%	/	-39.0	-12.0%
Clc1ccc(-n2nnnc2-c2cnc3ccccc3c2-c2ccccc2)cc1	-18.4%	-23.3%	?	-71.8*	-25.6%
CC1(C(=O)Nc2cccc(Oc3ccccc3)c2)CCN1Cc1cc2ccccc2o1 (stereo not drawn)	-8.6%	-11.8%	/	10.4	10.8%
SMILES	Vaccinia Venus	FMDV inh	HCV inhibitor	HCMV antiviral	Vaccinia mCherry
COc1ccccc1-c1cc2nc(-c3ccccc3)cc(N3CCN(C(=O)c4ccoc4)CC3)n2n1	?	7.94µM*	/	-102.9*	?
CCn1c2ccccc2c2cc(NC(=O)COC(=O)c3cc(S(N)(=O)=O)c(Cl)cc3Cl)ccc21	?	-20.8%	?	0.0	11.2µM*
O=C(Nc1cccc(NC(=O)c2ccc([N+](=O)[O-])o2)c1)c1ccco1	?	27.1%	?	?	12.6µM*
Cc1ccc(C(=O)c2cn(CC(=O)Nc3ccc(C)cc3Cl)c3nc(C)ccc3c2=O)cc1	-25.3%	-3.4%	/	11.9	?
COC(=O)[C@H]1C[C@H](C(=O)O)[C@@H](C)C1(C)C	-4.7%	-1.9%	13.5%	-94.5*	-16.0%
N/C(=N\OC(=O)c1ccc2ccccc2c1)c1ccccn1	-9.1%	-45.2%	6.2%	-83.4*	-10.2%
Cc1ccc(S(=O)(=O)c2ccc([N+](=O)[O-])o2)cc1	?	17.8µM*	3.55µM*	-27.6	?
Cc1nc(C)c(-c2ccc(SCC(=O)Nc3ccc(Cl)c(Cl)c3)nn2)s1	-23.2%	?	/	13.5	-26.2%
